In PubChem BioAssay (Tox21) one finds Potency and activity change, negative = inhibition data, which are given here for 23 compounds.

A short description of test [1]: qHTS assay to identify small molecule antagonists of the sonic hedgehog signaling (Shh) pathway (AID 1259369). Also: nearly all actives have a fitted effect of over 45% in size. Also: potency is read from the fitted curve at half-maximal effect. An outline of the steps:
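Stable Gli1-Luc reporter NIH/3T3 clone; quantitative HTS in stimulated mode with conditioned medium. Luminescence measured after 24hr compound treatment at 37 C.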
For orientation: Quantitative high-throughput screening tests each substance at several concentrations.

Test [2] has as its target Estrogen receptor beta (Homo sapiens) (UniProt Q92731). Kind of test: qHTS assay to identify small molecule agonists of the estrogen receptor beta (ER-beta) signaling pathway (AID 1259377; active = well fitted activation curve with a large enough effect in the signal ratio in the repeat runs, not every such curve was filed as active; the % refers to the signal ratio). An outline of the steps:
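HEK293T ER-beta-UAS-bla; 2% charcoal-stripped FBS; cells pre-incubated 6 hr, compound 16 hr, 37C/5% CO2; LiveBLAzer B/G FRET substrate 2 h RT; fluorescence intensity read.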

Test [3] has the same target. Kind of test: qHTS assay to identify small molecule antagonists of the estrogen receptor beta (ER-beta) signaling pathway (AID 1259378; active = well fitted inhibition curve with a large enough effect in the signal ratio in the repeat runs, not every such curve was filed as active; the % refers to the signal ratio; also: potency is read from the fitted curve at half-maximal effect). An outline of the steps: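 ER-beta-UAS-bla HEK293T cells in 2% charcoal-stripped FBS medium treated with compound plus 1nM final 17-beta-estradiol for 16 hr at 37C. Beta-lactamase reporter read by FRET substrate fluorescence after 2 hours at room temperature.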

Test [4] can be described thus: qHTS assay to identify small molecule agonists of the androgen receptor (AR) signaling pathway in the presence of an antagonist - cell viability counter screen (AID 1259379; active = well fitted curve in the direction sought with a large enough effect in the repeat runs; an effect the other way counts as inactive or inconclusive; also: nearly all actives have a fitted effect of over 25% in size; also: potency is read from the fitted curve at half-maximal effect). An outline of the steps:
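Nilutamide-containing (3.0uM final) MDA-kb2 cultures, 3,000 cells/well, were treated with compounds across 15 concentrations. After 16 hr at 37C with no CO2, cell viability was determined by CellTiter-Fluor fluorescence in the luciferase assay wells.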

Test [5] can be described thus: qHTS assay to identify small molecule agonists of the estrogen receptor beta (ER-beta) signaling pathway - cell viability counter screen (AID 1259380; active = well fitted curve in the direction sought with a large enough effect in the repeat runs; an effect the other way counts as inactive or inconclusive; also: nearly all actives have a fitted effect of over 30% in size; also: potency is read from the fitted curve at half-maximal effect). An outline of the steps:
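Steps: plate ER-beta-UAS-bla HEK293T cells, rest 6 hr; add compounds in DMSO; incubate 16 hr at 37C, 5% CO2; add FRET substrate 2 hr; add CellTiter-Glo, wait 30 min at room temperature; read luminescence.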

Test [6] can be described thus: qHTS assay to identify small molecule antagonists of the estrogen receptor beta (ER-beta) signaling pathway - cell viability counter screen (AID 1259382; active = well fitted curve in the direction sought with a large enough effect in the repeat runs; an effect the other way counts as inactive or inconclusive; also: nearly all actives have a fitted effect of over 55% in size; also: potency is read from the fitted curve at half-maximal effect). An outline of the steps:
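Viability is scored by CellTiter-Glo luminescence (30 min, room temperature) in ER-beta-UAS-bla HEK293T wells already read for reporter fluorescence. Compound exposure lasts 16 hr at 37C alongside 1nM 17-beta-estradiol in charcoal-stripped serum medium.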

For test [7], the target named is Estrogen receptor (Homo sapiens) (UniProt P03372). Kind of test: qHTS assay to identify small molecule agonists of the estrogen receptor alpha (ER-alpha) signaling pathway in the presence of an antagonist (AID 1259383). Also: top concentration of the series differs between compounds; nearly all actives have a fitted effect of over 15% in size. An outline of the steps: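 Readout was ERE-driven luciferase luminescence in VM7Luc4E2 cells, which express full-length ER-alpha endogenously. Compounds were tested at 15 concentrations for 22hr alongside 10.0nM ICI-182,780 (final concentration).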

Test [8] is described as follows: qHTS assay to identify small molecule agonists or antagonists of the thyroid stimulating hormone receptor (TSHR) signaling pathway - wild type cell line counter screen (AID 1259384). Also: potency is read from the fitted curve at half-maximal effect. An outline of the steps:
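Wild-type Hek293 cells, 800/well, 18 h at 37C, then compound with Ro20-1724 for 30 min RT. cAMP by HTRF (cAMP-d2/anti-cAMP cryptate), 1 h RT, fluorescence read. 15 concentrations, triplicates.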

Test [9] has as its target Thyrotropin receptor (Homo sapiens) (UniProt P16473). Kind of test: qHTS assay to identify small molecule antagonists of the thyroid stimulating hormone receptor (TSHR) signaling pathway (AID 1259385). Also: nearly all actives have a fitted effect of over 20% in size. Also: potency is read from the fitted curve at half-maximal effect. An outline of the steps:
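TSHR-HEK293 cells (800/well) plated 18 h, then compounds with Ro20-1724 and TSH at 1.5 ng/mL final, 30 min at room temperature. cAMP quantified by HTRF (cAMP-d2/anti-cAMP-cryptate, 1 h); 15 concentrations in triplicate.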

Test [10] deals with Androgen receptor (Homo sapiens) (UniProt P10275). Kind of test: qHTS assay to identify small molecule agonists of the androgen receptor (AR) signaling pathway in the presence of an antagonist (AID 1259381). Also: nearly all actives have a fitted effect of over 15% in size. Also: potency is read from the fitted curve at half-maximal effect. An outline of the steps:
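Reporter-gene luminescence from MDA-kb2 cells exposed 16hr at 37C (0% CO2) to 15-point compound titrations with 3.0uM final nilutamide as AR antagonist.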

Where “and” joins values, the source holds several entries; their conditions need not be identical. Identical values can stand only once. Records with an inconclusive call do not appear. Some compounds were tested as several samples or in several runs, with calls that do not always agree. Calls of active or inactive are those of the source. Unless noted, calls follow the shape of the full dose curve.
% is scaled to controls: 0 for no effect and ±100 for the full control effect.

Estrogen receptor (Homo sapiens), sequence (P03372 whole entry, looked up): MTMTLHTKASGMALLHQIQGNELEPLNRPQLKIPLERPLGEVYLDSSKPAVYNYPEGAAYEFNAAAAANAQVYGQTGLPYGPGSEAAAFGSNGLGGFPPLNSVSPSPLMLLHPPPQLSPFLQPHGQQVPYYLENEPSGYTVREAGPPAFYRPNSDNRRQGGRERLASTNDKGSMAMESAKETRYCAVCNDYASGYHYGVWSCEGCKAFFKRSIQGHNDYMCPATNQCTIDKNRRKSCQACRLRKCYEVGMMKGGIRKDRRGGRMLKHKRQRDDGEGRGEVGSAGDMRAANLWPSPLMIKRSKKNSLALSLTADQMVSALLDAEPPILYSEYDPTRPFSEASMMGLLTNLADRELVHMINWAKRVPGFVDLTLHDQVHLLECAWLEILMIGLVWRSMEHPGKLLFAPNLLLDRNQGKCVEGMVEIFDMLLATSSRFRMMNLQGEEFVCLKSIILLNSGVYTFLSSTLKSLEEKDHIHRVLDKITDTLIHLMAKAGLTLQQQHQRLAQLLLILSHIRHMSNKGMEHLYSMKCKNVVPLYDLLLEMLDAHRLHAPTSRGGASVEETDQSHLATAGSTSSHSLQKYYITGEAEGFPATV
Thyrotropin receptor (Homo sapiens), sequence (P16473 whole entry, looked up): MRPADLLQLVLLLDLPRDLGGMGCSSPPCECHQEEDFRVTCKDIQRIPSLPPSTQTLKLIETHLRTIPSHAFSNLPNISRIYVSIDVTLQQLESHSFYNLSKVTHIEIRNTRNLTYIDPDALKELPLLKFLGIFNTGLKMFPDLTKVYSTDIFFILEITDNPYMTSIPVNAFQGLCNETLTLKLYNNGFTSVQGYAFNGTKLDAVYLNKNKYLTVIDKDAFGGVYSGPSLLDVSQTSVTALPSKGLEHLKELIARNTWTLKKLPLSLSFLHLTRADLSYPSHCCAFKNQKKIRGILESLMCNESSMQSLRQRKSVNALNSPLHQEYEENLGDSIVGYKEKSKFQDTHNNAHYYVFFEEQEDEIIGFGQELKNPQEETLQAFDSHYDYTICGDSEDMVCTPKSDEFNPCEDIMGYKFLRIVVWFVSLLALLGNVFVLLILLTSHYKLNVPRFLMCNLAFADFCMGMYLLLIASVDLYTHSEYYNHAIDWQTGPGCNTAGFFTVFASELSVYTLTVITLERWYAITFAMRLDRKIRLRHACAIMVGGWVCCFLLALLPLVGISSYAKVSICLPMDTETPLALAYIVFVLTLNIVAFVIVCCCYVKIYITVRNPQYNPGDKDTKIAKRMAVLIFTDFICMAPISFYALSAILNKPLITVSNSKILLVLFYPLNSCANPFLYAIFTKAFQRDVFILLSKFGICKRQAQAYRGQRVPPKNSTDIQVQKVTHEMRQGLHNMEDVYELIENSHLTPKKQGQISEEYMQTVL
Estrogen receptor beta (Homo sapiens), sequence (Q92731 whole entry, looked up): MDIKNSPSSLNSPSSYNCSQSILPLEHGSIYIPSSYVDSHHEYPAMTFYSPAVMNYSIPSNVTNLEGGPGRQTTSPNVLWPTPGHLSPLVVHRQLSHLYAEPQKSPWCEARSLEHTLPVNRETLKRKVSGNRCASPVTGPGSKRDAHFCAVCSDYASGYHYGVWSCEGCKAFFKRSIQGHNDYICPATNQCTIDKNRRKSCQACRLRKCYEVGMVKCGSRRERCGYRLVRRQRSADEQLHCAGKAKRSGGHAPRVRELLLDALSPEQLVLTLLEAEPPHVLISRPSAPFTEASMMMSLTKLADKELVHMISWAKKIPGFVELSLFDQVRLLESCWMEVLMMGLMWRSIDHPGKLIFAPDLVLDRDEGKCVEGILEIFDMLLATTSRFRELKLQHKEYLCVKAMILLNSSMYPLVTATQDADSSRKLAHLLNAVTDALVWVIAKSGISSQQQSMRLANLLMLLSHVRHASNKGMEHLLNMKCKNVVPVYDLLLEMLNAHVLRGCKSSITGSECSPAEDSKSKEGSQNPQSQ
Androgen receptor (Homo sapiens), sequence (P10275 whole entry, looked up): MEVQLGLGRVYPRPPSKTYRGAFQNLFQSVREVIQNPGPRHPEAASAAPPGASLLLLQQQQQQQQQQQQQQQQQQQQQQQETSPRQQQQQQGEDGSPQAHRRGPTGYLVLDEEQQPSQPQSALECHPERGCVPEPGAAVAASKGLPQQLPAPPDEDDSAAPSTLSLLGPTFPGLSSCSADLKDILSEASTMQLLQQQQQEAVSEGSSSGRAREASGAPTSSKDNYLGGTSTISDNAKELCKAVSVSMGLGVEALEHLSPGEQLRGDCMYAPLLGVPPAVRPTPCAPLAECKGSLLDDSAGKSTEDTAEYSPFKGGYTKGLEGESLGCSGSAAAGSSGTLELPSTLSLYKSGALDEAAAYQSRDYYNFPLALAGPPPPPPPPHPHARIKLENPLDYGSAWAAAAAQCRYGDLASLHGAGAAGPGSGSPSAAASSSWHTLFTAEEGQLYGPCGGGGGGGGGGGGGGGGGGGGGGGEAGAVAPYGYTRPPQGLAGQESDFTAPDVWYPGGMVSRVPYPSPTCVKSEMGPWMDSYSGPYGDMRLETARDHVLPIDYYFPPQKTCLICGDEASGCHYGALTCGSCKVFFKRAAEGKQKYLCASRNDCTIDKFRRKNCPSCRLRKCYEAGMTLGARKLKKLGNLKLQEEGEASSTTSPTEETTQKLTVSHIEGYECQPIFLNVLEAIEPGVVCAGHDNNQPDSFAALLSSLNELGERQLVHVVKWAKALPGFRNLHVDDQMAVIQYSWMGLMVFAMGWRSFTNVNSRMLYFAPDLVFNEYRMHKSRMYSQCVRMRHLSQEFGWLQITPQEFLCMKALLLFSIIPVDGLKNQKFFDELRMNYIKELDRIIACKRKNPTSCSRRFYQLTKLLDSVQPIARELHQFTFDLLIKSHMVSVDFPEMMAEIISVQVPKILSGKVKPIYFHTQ

For `OC[C@H]1O[C@@H]2O[C@H]3[C@H](O)[C@@H](O)[C@@H](O[C@H]4[C@H](O)[C@@H](O)[C@@H](O[C@H]5[C@H](O)[C@@H](O)[C@@H](O[C@H]6[C@H](O)[C@@H](O)[C@@H](O[C@H]7[C@H](O)[C@@H](O)[C@@H](O[C@H]1[C@H](O)[C@H]2O)O[C@@H]7CO)O[C@@H]6CO)O[C@@H]5CO)O[C@@H]4CO)O[C@@H]3CO`, the Potency entry in test [1] is “inactive and 9.13 µM (active)”. Moreover, the Potency entry in test [2], in [3], in [4], in test [5], in test [6] and in test [7] was “inactive” throughout. For the same compound, the Potency entry in test [8] and in test [9] was “inactive” each time.

For the compound `CNC[C@H](O)c1ccc(O)c(O)c1`, the Potency was 17.2 µM (active) in [1]; 1.66 µM (active) and 111 nM (active) in test [8]. For the same compound, in test [1], the activity change, negative = inhibition is -2.86% [at 19 µM] (inactive). For the same compound, the Potency result in test [4], in test [5], in [6] and in test [9] was “inactive” each time.

In the case of `COc1ccc2nc(N)sc2c1`, the Potency result in test [1], in [2], in test [3], in test [4], in test [5] and in [10] was “inactive” in each case. For the same compound, the Potency result in test [6] and in test [8] was “inactive” each time.

Take `C=CCOC(=O)C(=C)C`: the Potency entry in test [1], in test [2], in [3], in test [4], in test [5] and in test [6] was “inactive” each time. Also, the Potency result in test [8] and in [9] was “inactive” each time.

With `Cc1ccc(N)c([N+](=O)[O-])c1`, the Potency entry in test [1], in [2], in [3], in test [4], in test [5] and in [6] was “inactive” each time. Besides, the Potency result in test [7], in test [8] and in [9] was “inactive” each time.

`O=C1CCc2ccccc2O1`: the Potency entry in test [1], in test [2], in test [3], in test [4], in [5] and in test [6] was “inactive” each time. Moreover, the Potency entry in test [7], in test [8] and in test [9] was “inactive” throughout.

Regarding `O=C(CCCN1CCC(O)(c2ccc(Cl)cc2)CC1)c1ccc(F)cc1`, the Potency result in test [1], in test [2], in test [3], in [8] and in [9] was “inactive” throughout. The Potency was 68.6 µM (active) and inactive in test [4]; 21.7 µM (active) and 23.7 µM (active) in test [5].

On to `CCC/C=C/C=O`, for which the Potency result in [1], in test [2], in test [3], in test [4], in test [5] and in [6] was “inactive” each time. The Potency result in [7], in test [8] and in test [9] was “inactive” each time.

Take `CC(=O)O[C@]1(C(C)=O)CC[C@H]2[C@@H]3C=C(Cl)C4=CC(=O)CC[C@]4(C)[C@H]3CC[C@@]21C`: the Potency result in [1], in test [2], in test [3], in [4], in test [5] and in [6] was “inactive” each time. Besides, in test [8], the Potency entry is “inactive”. Further, in test [9], the Potency is 29.8 µM (active).

As to `Nc1cc([N+](=O)[O-])ccc1C(=O)O`, the Potency entry in test [1], in [2], in test [3], in test [4], in test [5] and in [6] was “inactive” throughout. The Potency result in test [8] and in test [9] was “inactive” in each case.

For the compound `CN(C)CCCN1c2ccccc2Sc2ccc(Cl)cc21`, the Potency in [1] was 13.7 µM (active) and inactive; in [3], 30.6 µM (active) and 21.1 µM (active); in test [4], 61.1 µM (active); in [5] it was 19.3 µM (active) and 16.8 µM (active); in test [6], 27.3 µM (active) and 18.8 µM (active); in test [9] it was 26.6 µM (active). In addition, the Potency result in test [2] and in test [8] was “inactive” throughout.

For the compound `CCc1cccc2c3c([nH]c12)C(CC)(CC(=O)O)OCC3` (stereo unspecified), the Potency result in test [1], in [2], in test [3], in [4], in test [5] and in [10] was “inactive” in each case. Besides, the Potency result in test [6], in [8] and in test [9] was “inactive” each time.

As for `C=CC(=O)OCCCC`, the Potency entry in [1], in test [2], in [3], in test [4], in [5] and in test [6] was “inactive” in each case. The Potency entry in test [8] and in [9] was “inactive” in each case.

`CCC(=O)O[C@H]1[C@H](O[C@@H]2[C@@H](C)[C@H](O[C@H]3C[C@@](C)(OC)[C@@H](O)[C@H](C)O3)[C@@H](C)C(=O)O[C@H](CC)[C@@](C)(O)[C@H](O)[C@@H](C)C(=O)[C@H](C)C[C@@]2(C)O)O[C@H](C)C[C@@H]1N(C)C`: the Potency is 16.1 µM (active) and inactive in test [1]; 36.1 µM (active) and inactive in test [5]; 32.2 µM (active) and inactive in [6]. The Potency result in [2], in test [3] and in test [4] was “inactive” each time.

As for `c1ccc2c(c1)[nH]c1ccccc12`, the Potency entry in test [1], in test [2], in test [3], in test [5], in test [10] and in test [6] was “inactive” each time. Further, in test [7], the Potency result is “inactive”.

As to `CC(=O)Oc1ccc(C(c2ccc(OC(C)=O)cc2)c2ccccn2)cc1`, the Potency entry in test [1], in test [2], in test [5], in test [10], in test [6] and in test [8] was “inactive” in each case. Further, in test [9], the Potency result is “inactive”. Moreover, the Potency in test [3] is 2.16 µM (active) and 3.76 µM (active).

Turning to `CCCCCCCCCCCCO`, the Potency entry in [1] was “inactive and 60.4 µM (active)”. In addition, the Potency entry in [2], in test [3], in test [4], in test [5], in test [6] and in test [8] was “inactive” in each case. Besides, in [9], the Potency entry is “inactive”.

Consider `CC1=CC(C)(C)Nc2ccccc21`, for which the Potency result in test [1], in test [2], in [3], in [4], in [5] and in test [6] was “inactive” throughout. In test [7], the Potency entry is “inactive”.

For the compound `Brc1nc2ccccc2s1`, the Potency entry in [1], in test [2], in test [3], in [4], in test [5] and in [6] was “inactive” each time. For the same compound, the Potency entry in test [7], in [8] and in [9] was “inactive” throughout.

`FC(F)(F)C(Cl)Br` (stereo unspecified): the Potency entry in test [1], in test [2], in test [3], in test [4], in test [5] and in test [6] was “inactive” in each case. Besides, the Potency result in test [7], in test [8] and in [9] was “inactive” each time.

On to `C=C1C[C@H]2[C@@H]3C=C(C)C4=CC(=O)CC[C@]4(C)[C@H]3CC[C@]2(C)[C@@]1(OC(C)=O)C(C)=O`, for which the Potency in [1] is 19.7 µM (active) and inactive; in test [10], 39.4 nM (active) and 59.6 nM (active). In addition, the Potency result in [2], in [3], in [4], in [5], in [6] and in test [7] was “inactive” in each case.

As for `COC(=O)C(C)Oc1ccc(Oc2ncc(C(F)(F)F)cc2Cl)cc1` (stereo unspecified), in test [1], the Potency result is “inactive and 30.6 µM (active)”. In addition, the Potency entry in [2], in [3], in test [4], in test [5], in test [6] and in [7] was “inactive” throughout. Besides, the Potency result in test [8] and in test [9] was “inactive” throughout.

On to `C=CC(C)(O)CCC=C(C)C` (stereo unspecified), for which the Potency result in test [1], in test [2], in [3], in test [4], in test [5] and in test [6] was “inactive” throughout. For the same compound, the Potency result in test [8] and in test [9] was “inactive” each time.
